Rows were chosen to be rich in hits. Some 2.2% of all compounds tested hit in one or more screens of this group.
rat GALR2 ag – activates the rat galanin receptor 2 | O08726 | cell-based GALR2 agonist screen | activation, % at 10 µM | 0.5% of 16,000 active; in the data active = activation above about 15%
S1P1 ag – S1P1 (human) receptor agonism | AID 1044 | activation, % at 4.5 µM | P21453 | S1P1 agonist cell-based reporter assay | 1.5% of 16,000 active; in the data active = activation above about 80%
Active calls of the source: *.

SMILES	rat GALR2 ag	S1P1 ag
CN1CCN(c2ccccc2/C=N\NC(N)=S)CC1	-5	-16
O=[N+]([O-])c1ccc(CS(=O)(=O)C(Cl)(Cl)Cl)o1	-10	96*
O/N=C/c1ccc2c(c1)OCO2	-3	0

High-throughput results: PubChem, The Scripps Research Institute Molecular Screening Center
